# Reference: PubChem BioAssay (NCI)
# The panel holds about 83,000 compounds, 20% with a hit somewhere; the sample as a whole holds those more often.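 48-hour exposure, single concentration, 96-well plates; percent growth endpoint where 0 means no net growth. Active: below 10.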 A number with no mark means an inactive call. Activity calls are given as the source filed them.
# Key:
# Assay in all cases: NCI-60 one-dose screen, 48 h (100 = growth as untreated, 0 = no growth, -100 = all killed)
# Settings in all cases: 10 µM unless noted
# NCI-H23 lung = tested on: NCI-H23 lung
# NCI-H226 lung = tested on: NCI-H226 lung
# NCI-H322M lung = tested on: NCI-H322M lung
# HOP-62 NSCLC = tested on: HOP-62 NSCLC
# NCI-H460 lung = tested on: NCI-H460 lung
# HOP-92 NSCLC = tested on: HOP-92 NSCLC
# NCI-H522 lung = tested on: NCI-H522 lung
# A549/ATCC NSCLC = tested on: A549/ATCC NSCLC
# 786-0 renal = tested on: 786-0 renal
# COLO 205 colon = tested on: COLO 205 colon
# DU-145 prostate = tested on: DU-145 prostate
# K-562 leukemia = tested on: K-562 leukemia
# MALME-3M melanoma = tested on: MALME-3M melanoma
# MDA-MB-231 breast = tested on: MDA-MB-231 breast
# RXF 393 renal = tested on: RXF 393 renal
# SF-268 CNS = tested on: SF-268 CNS
# SF-295 CNS = tested on: SF-295 CNS
# SF-539 CNS = tested on: SF-539 CNS
# UACC-257 melanoma = tested on: UACC-257 melanoma
# M14 melanoma = tested on: M14 melanoma
SMILES,growth (NCI-H23 lung),growth (NCI-H226 lung),growth (NCI-H322M lung),growth (HOP-62 NSCLC),growth (NCI-H460 lung),growth (HOP-92 NSCLC),growth (NCI-H522 lung),growth (A549/ATCC NSCLC),growth (786-0 renal),growth (COLO 205 colon),growth (DU-145 prostate),growth (K-562 leukemia),growth (MALME-3M melanoma),growth (MDA-MB-231 breast),growth (RXF 393 renal),growth (SF-268 CNS),growth (SF-295 CNS),growth (SF-539 CNS),growth (UACC-257 melanoma),growth (M14 melanoma) [%]
O=C(Nc1ccc(C(=O)/C=C/c2ccc(N3CCOCC3)cc2)cc1)Nc1ccc([N+](=O)[O-])cc1,83.4%,45%,63.1%,105%,67.9%,120%,84.1%,81.3%,111%,109%,98%,68.6%,108%,94.8%,119%,97.1%,103%,109%,99%,110
Cn1c(=O)c(C#N)c(-c2ccco2)n2c(S(=O)(=O)Cc3ccccc3)nnc12,94.3%,122%,89.1%,104%,79.9%,92.8%,81.2%,92.8%,81.1%,111%,77%,100%,63.6%,126%,91%,104%,112%,101%,8.93% (active),57.6
COc1ccc(CC(C#N)c2ccc(Cl)cc2)cc1 (centres undefined),77.2%,87.5%,93.9%,74.3%,83.7%,83.8%,78.1%,79.1%,87%,94%,77.3%,41.6%,89.3%,79.7%,92.1%,78%,78.9%,85.1%,91.7%,73.3
CC1(C)[C@@H](NOCCCN)CC[C@]2(C)[C@H]3C(=O)C=C4[C@@H]5C[C@](C)(C(=O)O)CC[C@]5(C)CC[C@@]4(C)[C@]3(C)CC[C@@H]12,-39.4% [100 µM] (active),-44.8% [100 µM] (active),-94.4% [100 µM] (active),-84.4% [100 µM] (active),-67.2% [100 µM] (active),-71.8% [100 µM] (active),-57.7% [100 µM] (active),-27.4% [100 µM] (active),-78.6% [100 µM] (active),-68.2% [100 µM] (active),-49.8% [100 µM] (active),-8.83% [100 µM] (active),-100% [100 µM] (active),-88.4% [100 µM] (active),-54.3% [100 µM] (active),-51.8% [100 µM] (active),-56.3% [100 µM] (active),-93.5% [100 µM] (active),-44.5% [100 µM] (active),
CC(C)C1=NOC(=O)C1=Cc1cn(-c2ccccc2)nc1-c1ccc(Br)cc1,85.8%,93.7%,90.5%,91.3%,83.5%,83.1%,86%,98.2%,82.9%,97.8%,92.9%,43.4%,87.7%,91.5%,70.3%,102%,96.8%,78.5%,100%,76.6
CC(C)C1=NOC(=O)C1=Cc1cn(-c2cccnc2)nc1-c1ccccc1,107%,106%,100%,100%,103%,92.6%,82.7%,94.8%,82.2%,107%,104%,72.7%,111%,96%,64.8%,102%,98.1%,104%,111%,103
CC(=O)CC(=O)SC1=NCCS1,108%,112%,113%,123%,106%,101%,95.8%,87.6%,109%,109%,121%,104%,140%,112%,122%,102%,109%,102%,98.8%,113
Cc1cccc([N+](=O)[O-])c1I,105%,102%,112%,101%,111%,87.4%,93.8%,102%,108%,110%,116%,141%,116%,102%,111%,105%,101%,105%,96.7%,108
O=C(NCCCNC(=O)OCc1ccc2cccc(O)c2n1)OCc1ccc2cccc(O)c2n1,70%,71.1%,59.4%,32.1%,26.1%,33.9%,18.4%,47.5%,60.1%,29.6%,28.7%,14.1%,72.3%,70%,0.757% (active),54%,38.7%,35.1%,53.9%,38.9
CC1Cc2c(ncnc2-n2cnc3ccccc32)N(C)c2ccccc21 (centres undefined),48.5%,58.6%,63.7%,32.3%,18.7%,36.3%,20%,39.3%,39.2%,20.9%,50.3%,15.5%,64.5%,29.4%,34%,49%,18.9%,17%,53.1%,12.9
O=S(=O)(NCc1ccccc1)c1ncnc2nc[nH]c12,106%,99.4%,109%,103%,117%,117%,95.5%,86.5%,107%,109%,111%,97.1%,117%,107%,114%,110%,104%,98.1%,92.7%,108
O=C(NCc1ccccc1)C(Cl)Cl,104%,93.3%,102%,98.6%,108%,95.1%,101%,97.4%,104%,116%,110%,108%,101%,102%,107%,99.7%,95.7%,97.4%,102%,101
O=[N+]([O-])c1cccc(N=NNc2cccc([N+](=O)[O-])c2)c1,95.2%,108%,101%,110%,100%,64.4%,78%,86.7%,90.4%,113%,86.2%,103%,102%,78.8%,90.2%,93.5%,95.6%,97.6%,103%,102
CCCCCC1CCCCN1C(=O)OCCCC (centres undefined),62%,87.5%,103%,122%,99.9%,113%,32%,114%,104%,111%,118%,109%,88.9%,77.5%,96.9%,99.1%,89.3%,92%,-7.74% (active),105
CC1(C(=O)O)CCC(N)(C(=O)O)C1(C)C (centres undefined),113%,108%,108%,99.5%,117%,89.4%,97.1%,110%,109%,104%,118%,107%,113%,108%,126%,112%,97.3%,108%,121%,110
